Where “and” joins values, the source holds several entries; their conditions need not be identical. Identical values can stand only once. Records with an inconclusive call do not appear. A number with no mark means an inactive call. Calls of active or inactive are those of the source. The call rests on the fitted dose curve; in most records, active means well fitted cell-killing curve with a large enough effect; inconclusive means small, poorly fitted or top-dose-only effect, or effect the other way; inactive means no such curve, though single readings can be large or run the other way.

The nature of test [1]: Viability qHTS for spleen associated tyrosine kinase inhibitor (SYKi) naive MV4-11 cells (AID 1963823). Further: nearly all actives have a fitted effect of over 40% in size. The following applies: MV4-11 AML viability, CellTiter-Glo luminescence, 72 h; series mostly up to 45 µM. In short, it runs like this:
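Compounds were dispensed acoustically onto plates, MV4-11 cells (SYKi-naive) added at 500 per well, and plates incubated 72 hr at 37 C. CellTiter-Glo was added and luminescence measured after 10 min.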
In general terms: qHTS replaces the single test concentration by a dilution series.

A short description of test [2]: Viability qHTS for spleen associated tyrosine kinase inhibitor (SYKi) drug resistant MV4-11 cells (AID 1963824). Further: nearly all actives have a fitted effect of over 35% in size. The following applies: SYKi-resistant MV4-11 viability, CellTiter-Glo, 72 h; series mostly up to 45 µM. In short, it runs like this:
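SYK-inhibitor-resistant MV4-11 AML cells were seeded at 500 per well onto compound and cultured 72 hours (37 °C, 5% CO2). CellTiter-Glo was then added, and after 10 min at room temperature, luminescence gave viability.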
Potency means the concentration at half of the fitted maximal effect.

In the case of `C[C@@H](O[C@H]1OCCN(Cc2n[nH]nc2CN(C)C)[C@H]1c1ccc(F)cc1)c1cc(C(F)(F)F)cc(C(F)(F)F)c1`, the figures for the Potency in test [1] and in test [2] were 10.3 µM (active) and 6.51 µM (active), respectively.
For the compound `CN(C)CC(c1ccc(O)cc1)C1(O)CCCCC1` (stereo not drawn), the Potency result in test [1] and in test [2] was “inactive” throughout.
For `CC12CCC(C(OC3OC(COC4OCC(O)(CO)C4O)C(O)C(O)C3O)C1)C(C)(C)O2` (stereo not drawn), the Potency entry in test [1] and in test [2] was “inactive” throughout.
Consider `CCC(C)CC(=O)OC1C(=O)C(CO)=CC(O)C1C(C)C` (stereo not drawn), for which the Potency in test [1] and in test [2] was 2.59 µM (active) throughout.
For `COC(=O)[C@@]1(O)C=CC[C@@H]2[C@@]3(C)C[C@@H](c4ccoc4)OC(=O)[C@H]3CC[C@]21C`, the Potency result in test [1] and in test [2] was “inactive” in each case.
Turning to `CCCOc1ccn2c(C(C)=O)cc(-c3ccccc3S(C)(=O)=O)c2c1`, the results for the Potency in test [1] and in test [2] were 20.9 µM (active) and 14.8 µM (active), respectively.
The corresponding values for `CC(O)CO[C@@H]1O[C@H](CO)[C@@H](O)[C@H](O)[C@H]1O` (stereo partly drawn) are “inactive” and “inactive”.
The corresponding values for `CC(C)(C)[C@H](NC(=O)c1ccc(N)c(Cl)c1)C(=O)N1CCC[C@H]1C(=O)N[C@H](C#N)CC(=O)O` are “inactive” and “inactive”.
With `O=C(O)C[C@H]1CCC(=O)[C@@H]1C/C=C\CCOC1OC(CO)C(O)C(O)C1O` (stereo partly drawn), the Potency result in test [1] and in test [2] was “inactive” throughout.
As to `COc1c2c(c(C)c3c1C(=O)OC3)OC1(C)CC(O)C34OC(OC)(CC(OC(C)=O)C3(C)C1C2)OC4(C)C` (stereo not drawn), the Potency result in test [1] and in test [2] was “inactive” in each case.
In the case of `CC/C(=C(\c1ccc(O)cc1)c1ccc(OCCNC)cc1)c1ccccc1`, the Potency entry in test [1] and in test [2] was “inactive” each time.
On to `CN(C)C(=O)NC1(c2ccccc2)CCN(CCC[C@]2(c3ccc(Cl)c(Cl)c3)CCCN(C(=O)c3ccccc3)C2)CC1`, for which the Potency is 2.59 µM (active) in test [1] and 4.11 µM (active) in test [2].
In the same order, the values of `CNc1nc(NCc2ccc(NS(C)(=O)=O)cc2Cl)cc(-c2ccccn2)n1` are 20.6 µM (active) and 23.1 µM (active).
The corresponding values for `CC(/C=C/[C@]1(O)[C@@]2(C)CO[C@@]1(C)C[C@@H](O)C2)=C\C(=O)O[C@@H]1O[C@H](CO)[C@@H](O)[C@H](O)[C@H]1O` are “inactive” and “inactive”.
The corresponding values for `CCc1c(C)nc2c(-c3cnn(-c4cc(CO)ccn4)c3)c[nH]n2c1=O` are “inactive” and “inactive”.
As to `C=C1C(=O)O[C@@H]2/C=C(\CO)CC/C=C(\CO)[C@H](OC(C)=O)C(OC(=O)C(C)CC)C12` (stereo partly drawn), the results for the Potency in test [1] and in test [2] were 5.02 µM (active) and 2.24 µM (active), respectively.
For `CC(=O)O[C@@H]1[C@H](O[C@@H]2OC[C@](O)(CO)[C@H]2O)[C@@H](O[C@@H]2O[C@@H](C)[C@H](O)[C@@H](O[C@@H]3O[C@H](CO)[C@@H](O)[C@H](O)[C@H]3O)[C@H]2O)[C@H](OC(=O)[C@]23CCC(C)(C)C[C@H]2C2=CCC4[C@@]5(C)C[C@H](O)[C@H](O[C@@H]6O[C@H](C(=O)O)[C@@H](O)[C@H](O)[C@H]6O)[C@@](C)(C(=O)O)C5CC[C@@]4(C)[C@]2(C)CC3)O[C@@H]1C` (stereo partly drawn), the viability (% of control) in test [1] was 95.7% [at 9.25 µM]. In addition, in test [2], the viability, % of control was 95.1% [at 9.25 µM].
With `CC(=O)c1cc2c(cc1O)OC(C)(C)C=C2`, the Potency result in test [1] and in test [2] was “inactive” each time.
As to `O=C(O)c1ccc(OC2OC(CO)C(O)C(O)C2O)cc1` (stereo not drawn), the Potency entry in test [1] and in test [2] was “inactive” throughout.
Turning to `Nc1ncnc2c1c(-c1ccc(Oc3ccccc3)cc1)nn2[C@@H]1CCCNC1`, the Potency in test [1] was 0.206 µM (active); in test [2] it was 0.259 µM (active).
The corresponding values for `CONC(=O)c1ccccc1Nc1cc(Nc2cc(C)nn2C(C)C)ncc1Cl` are 6.61 µM (active) and 13.2 µM (active).
The corresponding values for `C=CC(=O)N1CC(N2CCN(C(=O)CNc3cc(C4(C)CC4)c(Cl)cc3O)CC2)C1` are 18.6 µM (active) and 16.6 µM (active).
The corresponding values for `O=C(Nc1ccc(-c2ccc(Cl)c(Cl)c2)cc1)C1=C(O)c2ccccc2S(=O)(=O)N1` are 20.6 µM (active) and 23.1 µM (active).
In the case of `Cc1ncc(NC(=O)c2ccc(CN3CCN(C)CC3)c(C(F)(F)F)c2)cc1Nc1nccc(-c2cccnc2)n1`, the Potency in test [1] was 920 nM (active) and 1.66 µM (active); in test [2], 2.06 µM (active) and 3.32 µM (active).
Turning to `CN(C)CC1CCn2c(c(C3=C(c4cn(C)c5ccccc45)C(=O)NC3=O)c3ccccc32)C1` (stereo not drawn), the figures for the Potency in test [1] and in test [2] were 1.46 µM (active) and 2.91 µM (active), respectively.
Regarding `C[C@@H]1O[C@@H](O[C@H]2[C@H](OC(=O)[C@]34CCC(C)(C)C[C@H]3C3=CCC5[C@@]6(C)C[C@H](O)[C@H](O[C@@H]7O[C@H](CO)[C@@H](O)[C@H](O)[C@H]7O)[C@@](C)(CO)C6[C@H](O)C[C@@]5(C)[C@]3(C)CC4)OC[C@H](O)[C@@H]2O)[C@H](O)[C@H](O)[C@H]1O[C@@H]1OC[C@@H](O)[C@H](O[C@@H]2OC[C@](O)(CO)[C@H]2O)[C@H]1O` (stereo partly drawn), the viability (% of control) in test [1] is 85.2% [at 9.25 µM]. Moreover, in test [2], the viability, % of control is 102% [at 9.25 µM].
With `O=C(NC(NC(=S)Nc1ccc(F)c([N+](=O)[O-])c1)C(Cl)(Cl)Cl)C(c1ccccc1)c1ccccc1` (stereo not drawn), the Potency in test [1] and in test [2] was 3.26 µM (active) each time.
Take `O=C1c2c(O[C@@H]3O[C@H](CO)[C@@H](O)[C@H](O)[C@H]3O)cc(O)cc2OC1(O)Cc1ccc(O)cc1` (stereo partly drawn): the Potency in test [1] is 2 µM (active); in test [2], 3.17 µM (active).
In the same order, the values of `CC(C)=CCC/C(C)=C/CO[C@@H]1O[C@H](CO[C@@H]2O[C@@H](CO)[C@H](O)[C@H]2O)[C@@H](O)[C@H](O)[C@H]1O` are “inactive” and “inactive”.

The values above are taken from PubChem BioAssay (NCATS).
